Test results taken from PubChem BioAssay.
Active and inactive are the calls of the source.

Legend:
[1] = E. coli DRC41 culture turbidity changes, primary screen, E. coli filamentation inducer project, strain DRC41, OD650, 48 h (AID 1152);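 note: E. coli MC1000 strain DRC41 lacking acrAB efflux pump and sulA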; details: E. coli DRC41 (acrAB sulA), higher = more signal, called active from +8 up or from −8 down
[2] = small-molecule binders of probe aLefty1, primary screen, biochemical, small-molecule microarray, 635/667 nm fluorescence (AID 1153); details: higher = more signal;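 note: score merges spot fluorescence with signal-to-noise ratio from the scanned slide images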
[3] = PSAC antagonists in infected red cells, primary screen, cell-based, P. falciparum Indochina, OD700, 1 h (AID 1154); details: P. falciparum Indochina infected RBC osmotic lysis, higher = more signal, called active from +8 up or from −8 down
[4] = PSAC antagonists in infected red cells, primary screen, cell-based, P. falciparum Indochina, OD700, 2 h (AID 1155);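 note: lysis reports solute entry through the parasite surface anion channel PSAC; channel blockers reduce lysis of infected cells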; details: P. falciparum Indochina infected erythrocytes, osmotic lysis OD700; higher = more signal, called active from +8 up or from −8 down
[5] = osmotic lysis modulators in infected erythrocytes, primary screen, PSAC antagonist project, cell-based, P. falciparum Indochina, OD700, 3 h (AID 1156); details: higher = more signal, called active from +8 up or from −8 down
[6] = PSAC antagonists in infected red cells, primary screen, cell-based, P. falciparum Indochina, OD700, 18 h (AID 1157); details: P. falciparum Indochina infected erythrocytes, osmotic lysis OD700, 18 h; higher = more signal, called active from +8 up or from −8 down
[7] = modulators of S6 phosphorylation in cells, primary screen, cell-based, A549, cytoblot, luminescence, serum-stimulated (AID 1158); details: A549 phospho-S6 cytoblot, 5 h, higher = more signal;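 note: serum-stimulated A549 lung adenocarcinoma cells; signal is phosphorylated S6 detected by cytoblot immunostaining with HRP secondary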
[8] = target: NADPH oxidase 2 (Homo sapiens) (UniProt P04839); experiment: NOX2-dependent H2O2 signal modulators, primary screen, NOX inhibitor project, cell-based, HEK293-NOX2, PMA-stimulated, Amplex Red fluorescence (AID 1159); details: 45 min, higher = more signal, called active from +8 up or from −8 down; note: test concentration not given here
[9] = target: NADPH oxidase 4 (Homo sapiens) (UniProt Q9NPH5); experiment: NOX4-dependent H2O2 signal modulators, primary screen, NOX inhibitor project, cell-based, HEK293-NOX4, tetracycline-induced, Amplex Red fluorescence (AID 1160); details: 45 min, higher = more signal, called active from +8 up or from −8 down
[10] = target: NADPH oxidase 5 (Homo sapiens) (UniProt Q96PH1); experiment: NOX5-dependent H2O2 signal modulators, primary screen, NOX inhibitor project, cell-based, HEK293-NOX5, Amplex Red fluorescence (AID 1161); details: HEK293-NOX5, ionomycin, 45 min, higher = more signal
[11] = A549 cell viability effects, profiling panel, calcein-AM fluorescence, 48 h, basal (AID 1162); details: higher = more signal; note: test concentration not given here
[12] = adipocyte viability effects, profiling panel, cell-based, 3T3-L1 adipocytes, calcein-AM fluorescence, 48 h, basal (AID 1163); details: 3T3-L1 adipocytes viability, higher = more signal; note: test concentration not given here
[13] = HepG2 cell viability effects, profiling panel, calcein-AM fluorescence, 48 h, basal (AID 1164); details: higher = more signal; note: test concentration not given here
[14] = MM1S cell viability effects, profiling panel, calcein-AM fluorescence, 48 h, basal (AID 1165); details: higher = more signal;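 note: viability of MM1S multiple myeloma cells under basal unstimulated conditions; test concentration not given here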
[15] = basal RPMI8226 viability, no added stimulus, profiling panel, cell-based, calcein-AM fluorescence, 48 h, PK04 Diversity Set (AID 1166); details: RPMI8226 myeloma viability, higher = more signal;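 note: cells grown under basal conditions without added stimulus; test concentration not given here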
[16] = basal HepG2 mitochondrial membrane potential changes, profiling panel, cell-based, JC-1 fluorescence, 24 h, 100 nL compound (AID 1167); details: higher = more signal; note: test concentration not given here
[17] = basal 3T3-L1 adipocyte mitochondrial potential changes, profiling panel, cell-based, JC-1 fluorescence, 3T3-L1 adipocytes, 24 h, 100 nL compound (AID 1168); details: JC-1 mitochondrial fluorescence, higher = more signal, called active from +8 up or from −8 down; note: test concentration not given here
[18] = basal RPMI8226 mitochondrial membrane potential changes, profiling panel, cell-based, JC-1 fluorescence, 24 h, 100 nL compound (AID 1169); details: RPMI8226 myeloma, JC-1 mitochondrial potential fluorescence, higher = more signal; note: test concentration not given here
[19] = basal MM1S mitochondrial membrane potential changes, profiling panel, cell-based, JC-1 fluorescence, 24 h, 100 nL compound (AID 1170); details: higher = more signal; note: test concentration not given here
[20] = A549 lung cancer cell viability effects, profiling panel, resazurin fluorescence, 24 h, PK04 Diversity Set (AID 1171); details: higher = more signal, called active from +8 up or from −8 down; note: test concentration not given here

Sequence of NADPH oxidase 4 (Homo sapiens) (Q9NPH5 whole entry, looked up): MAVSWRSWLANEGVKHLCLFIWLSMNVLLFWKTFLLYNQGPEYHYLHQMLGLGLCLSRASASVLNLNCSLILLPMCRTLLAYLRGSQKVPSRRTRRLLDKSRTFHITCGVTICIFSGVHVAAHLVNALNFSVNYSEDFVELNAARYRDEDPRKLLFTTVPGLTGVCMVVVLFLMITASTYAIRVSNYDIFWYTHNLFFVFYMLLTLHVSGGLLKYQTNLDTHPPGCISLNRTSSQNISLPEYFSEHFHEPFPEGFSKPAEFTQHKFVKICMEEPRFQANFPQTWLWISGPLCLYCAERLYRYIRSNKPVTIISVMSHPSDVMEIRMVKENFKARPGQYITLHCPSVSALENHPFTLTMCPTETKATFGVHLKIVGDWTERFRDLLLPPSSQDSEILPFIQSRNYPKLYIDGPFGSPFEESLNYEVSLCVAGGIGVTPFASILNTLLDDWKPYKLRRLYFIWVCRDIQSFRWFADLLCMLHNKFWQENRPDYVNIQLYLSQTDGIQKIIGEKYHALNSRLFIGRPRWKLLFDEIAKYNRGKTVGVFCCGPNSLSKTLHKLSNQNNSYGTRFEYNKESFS
Sequence of NADPH oxidase 5 (Homo sapiens) (Q96PH1 whole entry, looked up): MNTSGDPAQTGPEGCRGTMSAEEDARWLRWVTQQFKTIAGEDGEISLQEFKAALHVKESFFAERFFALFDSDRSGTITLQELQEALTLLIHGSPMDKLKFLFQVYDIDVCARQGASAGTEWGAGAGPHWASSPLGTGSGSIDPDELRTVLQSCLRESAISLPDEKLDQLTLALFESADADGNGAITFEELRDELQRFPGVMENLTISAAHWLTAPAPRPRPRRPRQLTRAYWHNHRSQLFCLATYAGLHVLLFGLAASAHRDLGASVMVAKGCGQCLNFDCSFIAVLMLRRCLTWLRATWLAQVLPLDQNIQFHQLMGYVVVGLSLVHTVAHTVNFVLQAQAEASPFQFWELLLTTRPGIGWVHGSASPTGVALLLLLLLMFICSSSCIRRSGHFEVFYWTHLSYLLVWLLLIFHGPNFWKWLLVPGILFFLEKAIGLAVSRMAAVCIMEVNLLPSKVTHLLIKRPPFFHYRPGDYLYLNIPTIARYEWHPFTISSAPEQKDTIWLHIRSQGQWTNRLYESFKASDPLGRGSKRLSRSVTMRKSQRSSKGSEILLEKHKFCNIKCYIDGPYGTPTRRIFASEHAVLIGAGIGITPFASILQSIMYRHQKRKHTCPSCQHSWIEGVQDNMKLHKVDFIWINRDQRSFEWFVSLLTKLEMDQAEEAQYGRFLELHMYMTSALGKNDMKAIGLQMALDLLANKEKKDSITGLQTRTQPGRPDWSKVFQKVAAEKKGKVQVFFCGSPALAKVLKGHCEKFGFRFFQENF
Sequence of NADPH oxidase 2 (Homo sapiens) (P04839 whole entry, looked up): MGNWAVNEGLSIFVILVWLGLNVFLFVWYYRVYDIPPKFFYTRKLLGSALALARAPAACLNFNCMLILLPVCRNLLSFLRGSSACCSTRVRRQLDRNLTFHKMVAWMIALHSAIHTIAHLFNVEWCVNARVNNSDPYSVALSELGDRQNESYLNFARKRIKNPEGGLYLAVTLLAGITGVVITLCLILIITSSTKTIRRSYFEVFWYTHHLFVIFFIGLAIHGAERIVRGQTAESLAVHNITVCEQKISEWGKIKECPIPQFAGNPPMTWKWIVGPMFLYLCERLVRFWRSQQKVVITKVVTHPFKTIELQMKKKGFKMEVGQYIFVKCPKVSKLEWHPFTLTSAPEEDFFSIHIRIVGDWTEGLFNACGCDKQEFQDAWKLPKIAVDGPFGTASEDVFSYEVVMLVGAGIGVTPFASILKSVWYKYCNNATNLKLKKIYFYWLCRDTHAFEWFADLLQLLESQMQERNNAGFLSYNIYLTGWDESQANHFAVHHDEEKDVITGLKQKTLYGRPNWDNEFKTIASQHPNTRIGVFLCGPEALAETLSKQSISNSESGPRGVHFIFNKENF

Compound	z-score [1]	composite z-score [2]	z-score [3]	z-score [4]	z-score [5]	z-score [6]	z-score [7]	z-score [8]	z-score [9]	z-score [10]	z-score [11]	z-score [12]	z-score [13]	z-score [14]	z-score [15]	z-score [16]	z-score [17]	z-score [18]	z-score [19]	z-score [20]
CN(C)C(=O)[C@]1(Cc2ccccc2)N=C(c2ccc(OCCCO)cc2)O[C@@H]1c1ccccc1	-0.855 (inactive)	-0.13	28.8 (active)	23.9 (active)	-0.0356 (inactive)	2.51 (inactive)	-0.0744	0.945 (inactive)	-0.372 (inactive)	-1.73	-0.092	-0.577	0.846	-0.864	-1	0.0944	0.193 (inactive)	-1.11	-0.192	0.747 (inactive)
CCOC(=O)C[C@H]1[C@H](OC(=O)c2ccc(C(=O)c3ccccc3)cc2)[C@@H](NC(=O)c2ccc3ccccc3c2)c2cc(OCCCO)ccc2N1C(=O)c1ccc2ccccc2n1	1.86 (inactive)	0.23	6.29 (inactive)	1.32 (inactive)	-0.0906 (inactive)	0.728 (inactive)	0.154	0.412 (inactive)	0.0963 (inactive)	1.66	1.54	0.0263	0.664	0.393	-0.693	2.63	0.978 (inactive)	-0.0974	1.75	0.298 (inactive)
O=C1C2C=CC(C(O)c3ccc([N+](=O)[O-])cc3)N(Nc3ccccc3)C2C(=O)N1c1ccccc1 (stereo not given)	-1.21 (inactive)	0.124	3.99 (inactive)	2.55 (inactive)	2.09 (inactive)	1.9 (inactive)	-1.32	-2.02 (inactive)	-4.69 (inactive)	-2.53	-0.121	-1.38	0.761	0.323	-0.423	-2.59	-0.886 (inactive)	-1.01	-1.55	-0.0448 (inactive)
CC(C)C[C@@H]1NC(=O)[C@@]23C(=O)N[C@@H](Cc4ccccc4)C2[C@H](C)[C@@]2(C)O[C@H]2C3/C=C/C/C=C\CNC(=O)[C@@H](CC(C)C)NC1=O (stereo not given in full)	-0.664 (inactive)	0.0774	1.44 (inactive)	-0.172 (inactive)	0.0094 (inactive)	-0.0134 (inactive)	0.0885	0.063 (inactive)	0.41 (inactive)	-3.22	0.939	0.703	-0.293	-0.549	-0.361	-0.046	-0.618 (inactive)	-0.955	1.28	1.31 (inactive)
CN(C)CCCCNC(=O)[C@H]1C[C@H]2C(=O)NCC(=O)N2[C@H]1c1cccc(OCCO)c1	1.06 (inactive)	-0.007	0.799 (inactive)	0.33 (inactive)	-0.0825 (inactive)	0.129 (inactive)	-0.0315	-0.241 (inactive)	0.382 (inactive)	1.05	1.11	-0.237	-0.13	0.585	0.0875	0.348	0.871 (inactive)	-0.223	-0.348	1.26 (inactive)
CCCC[C@@H]1C[C@H]1[C@@H](NC(=O)c1ccc(C(F)(F)F)cc1)c1ccc(C(=O)OC)cc1	-0.499 (inactive)	0.375	8.27 (active)	0.851 (inactive)	0.512 (inactive)	0.422 (inactive)	-0.0327	-0.628 (inactive)	0.497 (inactive)	1.03	-0.844	-0.55	-1.33	-1.97	-1.73	-0.84	0.282 (inactive)	-0.167	-1.72	0.312 (inactive)
CN1C(=O)[C@]2(CCS(=O)(=O)c3ccccc3)N=C(c3ccc(OCCCO)cc3)O[C@@H]2c2ccccc21	-1.06 (inactive)	0.18	29.6 (active)	27.2 (active)	2.49 (inactive)	1.87 (inactive)	-0.0831	0.276 (inactive)	-0.0954 (inactive)	-1.12	-0.189	-1.15	0.881	-2.04	-1.77	-0.447	-0.466 (inactive)	-0.852	0.48	-0.015 (inactive)
C=C(COC)C(=O)CC[C@@H](OC(C)=O)c1ccc(OCCO)cc1	-0.297 (inactive)	-0.007	2.52 (inactive)	0.27 (inactive)	0.133 (inactive)	0.0871 (inactive)	0.239	-0.352 (inactive)	-0.885 (inactive)	-0.112	0.453	0.327	-0.446	-3.18	-0.311	-1.28	-0.979 (inactive)	-0.652	-0.655	-0.412 (inactive)
C=CCC(OC(C)=O)[C@@H]1[C@@H](N(Cc2cc3ccccc3o2)C(=O)c2cccc3ccccc23)c2cc(OCCCO)ccc2N1C(=O)c1ccc2ccccc2c1 (stereo not given in full)	-0.546 (inactive)	0.0931	0.92 (inactive)	0.0881 (inactive)	0.547 (inactive)	0.286 (inactive)	0.552	-0.764 (inactive)	-0.797 (inactive)	-2.19	0.668	0.935	0.0108	0.364	-1.98	1.93	-1.18 (inactive)	-0.276	-0.42	-1.55 (inactive)
Cc1ccc(S[C@]2(C(=O)NC3CC3)CC(=O)N(Cc3cc(C(F)(F)F)cc(C(F)(F)F)c3)[C@@H]2c2ccc(CO)cc2I)cc1	0.147 (inactive)	-0.625	5.58 (inactive)	0.774 (inactive)	0.231 (inactive)	0.229 (inactive)	-0.185	1.52 (inactive)	-1.62 (inactive)	1.14	-0.155	-0.136	0.311	-2.53	-1.81	-0.9	-0.373 (inactive)	-0.921	-2.03	0.851 (inactive)
O=C1N(CCS(=O)(=O)c2ccccc2)c2ccccc2[C@@H]2OC(c3ccc(OCCCO)cc3)=N[C@]12CCS(=O)(=O)c1ccccc1	-0.927 (inactive)	0.677	28.2 (active)	23.7 (active)	1.18 (inactive)	3.96 (inactive)	-0.47	0.678 (inactive)	2.42 (inactive)	2.43	0.762	0.675	-0.136	-1.68	-0.104	-1.04	1.48 (inactive)	-0.845	-0.774	0.967 (inactive)
COCCOC(=O)N1C(=O)[C@@]2(c3cc(C#CCC(C(=O)OC)C(=O)OC)ccc31)[C@H](C(N)=O)[C@H]1C(=O)O[C@H](c3ccccc3)[C@H](c3ccccc3)N1[C@@H]2c1ccc(OCCO)cc1	-0.886 (inactive)	0.146	28.9 (active)	16.1 (active)	-1.71 (inactive)	2.01 (inactive)	-0.275	1.75 (inactive)	1.24 (inactive)	0.515	-0.0635	0.0923	0.103	-2.16	-3.21	-1.47	0.47 (inactive)	-1.09	-1.26	0.214 (inactive)
COc1ccc([Si](C)(C)[C@H]2[C@H](CCO)O[C@@]3(C(=O)N(Cc4ccc(N5CCOC5=O)cc4)c4ccccc43)[C@@H]2C)cc1	0.257 (inactive)	0.203	34.9 (active)	32.8 (active)	1.63 (inactive)	6.38 (inactive)	0.419	-0.372 (inactive)	1.75 (inactive)	0.908	-0.108	0.684	-0.591	-2.54	-3.98	0.137	1.82 (inactive)	-0.992	-1.49	-1.54 (inactive)
COCCOC(=O)N1C(=O)[C@@]2(c3cc(C#CCNC(N)=O)ccc31)[C@H](C(=O)NC[C@H](O)c1ccccc1)[C@H]1C(=O)O[C@H](c3ccccc3)[C@H](c3ccccc3)N1[C@@H]2c1ccc(OCCO)cc1	-0.242 (inactive)	0.278	2.83 (inactive)	0.757 (inactive)	0.742 (inactive)	0.581 (inactive)	0.457	2.5 (inactive)	1.01 (inactive)	-0.677	-0.877	-0.116	-1.07	-0.286	0.995	-1.61	0.213 (inactive)	0.418	-0.193	0.637 (inactive)
CCCC=C(CCC)[C@@H](NC(=O)c1ccco1)c1ccc(C(=O)OC)cc1	-1.68 (inactive)	0.48	-0.687 (inactive)	0.324 (inactive)	0.893 (inactive)	1.11 (inactive)	-0.277	-0.0272 (inactive)	1.46 (inactive)	1.99	-4.29	-1.72	-5.68	-3.26	-4.76	-4.88	-0.458 (inactive)	-0.736	-2.86	6.91 (inactive)
COCCOC(=O)N1C(=O)[C@@]2(c3cc(C#CC4=CCCCC4)ccc31)[C@H](c1ccccc1OCCO)N1[C@H](c3ccccc3)[C@H](c3ccccc3)OC(=O)[C@H]1[C@@H]2C(N)=O	1.97 (inactive)	-0.0611	2.66 (inactive)	0.298 (inactive)	-0.714 (inactive)	-0.0482 (inactive)	2.22	1.77 (inactive)	0.548 (inactive)	-0.172	-1.13	2.16	-2.29	-3.11	-4.02	-0.985	0.686 (inactive)	-0.96	-1.85	-1.35 (inactive)
C=CCNC(=O)[C@H]1[C@@H]2C(=O)O[C@@H](c3ccccc3)[C@@H](c3ccccc3)N2[C@@H](c2ccccc2OCCO)[C@]12C(=O)N(C(=O)OCCOC)c1ccccc12	-0.557 (inactive)	0.162	2.31 (inactive)	1.1 (inactive)	-0.337 (inactive)	0.973 (inactive)	0.015	1.14 (inactive)	0.676 (inactive)	0.348	-1.25	-0.575	-1.3	-3.05	-3.82	0.387	-0.49 (inactive)	-0.919	-1.19	-1.04 (inactive)
COC(=O)[C@@]1(Cc2ccc(F)cc2)[C@H]2c3cc(C(=O)N(C)C)n(CCN4CCOCC4)c3C[C@H]2CN1C(=O)c1ccccc1	-1.43 (inactive)	0.865	-0.64 (inactive)	-0.738 (inactive)	0.922 (inactive)	-1.9 (inactive)	0.537	0.482 (inactive)	0.523 (inactive)	-0.757	-1.27	0.234	-0.796	-1.05	-0.995	-0.738	-0.318 (inactive)	-0.245	-0.28	0.389 (inactive)
